Source: the supplement of paper PMC7156485

System: TDF
Test: H1.0 immunofluorescence intensity relative to DMSO (% of DMSO); higher = stronger H1.0 induction, active = 120 or more
Details: concentration: 10 µM; 24 h
Outline: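 Using 384-well plates with 800 cells per well in RPMI plus 10% FBS, HCC1569 and TDF cells were exposed to compounds at 10 µM, in triplicate, for 24 h at 37 °C. Imaging of six fields per well at ×10 followed H1.0 and DAPI staining. The reported quantity, H1.0 nuclear intensity or cell number, is a median of replicates given as percent of the plate control, and HCC1569 values were smoothed for positional effects.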
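Also: TDF is a line of transformed human dermal fibroblasts of mesenchymal origin.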

H1.0 immunofluorescence intensity, inactive:
C[N+](C)(C)CCCCCC[N+](C)(C)C.[Br-].[Br-] [Hexamethonium bromide] 98.5
CCCCOC(=O)NS(=O)(=O)c1sc(CC(C)C)cc1-c1ccc(Cn2c(CC)nc3c(C)cc(C)nc32)cc1 84.8
CC(=O)SCC[N+](C)(C)C.[Cl-] [Acetylthiocholine chloride] 89.2
O=C1Nc2ccc(Cl)cc2C1=Cc1cc(Cl)c(O)c(Cl)c1 [PKR Inhibitor, Negative Control] 95.1
C#CC1(O)CCC2C3CCC4=CC(=O)CCC4C3CCC21C (configuration not stated) [Norethindrone] 99.5
O=NN(CCCl)C(=O)NC1CCCCC1 [Lomustine] 102
CCCCCC(O)C=CC1C=CC(=O)C1CC=CCCCC(=O)O (configuration not stated) [Prostaglandin A2] 95.6
COc1cc2c(cc1OC)-c1cc(=Nc3c(C)cc(C)cc3C)n(C)c(=O)n1CC2.Cl [Trequinsin.HCl] 92.8
Cn1c(=O)c2[nH]c(C3CCCC3)nc2n(C)c1=O [8-Cyclopentyl-1,3-dimethylxanthine] 98.6
N[C@@H](CC(=O)O)C(=O)O [L-Aspartic acid] 88.5
Nc1ncnc2c1C(=O)N(c1ccc(C3CCC(CC(=O)O)CC3)cc1)CCO2 (configuration not stated) 99.8
Cc1c(C(=O)O)c(O)cc2c1C(=O)c1c(O)c(C3OC(CO)C(O)C(O)C3O)c(O)c(O)c1C2=O (configuration not stated) [Carminic acid] 102
CC(C)C(CO)Nc1nc(Nc2cc(N)cc(Cl)c2)c2ncn(C(C)C)c2n1 (configuration not stated) [Aminopurvalanol A] 97.4
Cl.NCc1c[nH]c(=S)n1[C@H]1CCc2c(F)cc(F)cc2C1 95.9
CC(C(=O)O)c1ccc(-c2ccccc2)c(F)c1 (configuration not stated) [Flurbiprofen] 97.4
C[C@]12CCC(=O)C=C1CC[C@@H]1[C@@H]2[C@@H](O)C[C@@]2(C)[C@H]1CC[C@]2(O)C(=O)COC(=O)CCC(=O)[O-].[Na+] 82.3
Cc1ccc(-c2cc(C(F)(F)F)nn2-c2ccc(S(N)(=O)=O)cc2)cc1 [Celecoxib] 99.1
CN(C)NN=C1N=CN=C1C(N)=O [Dacarbazine] 97.8
O=C(Nc1c(Cl)cncc1Cl)c1ccc(OC(F)F)c(OCC2CC2)c1 95.6
O=S(=O)(O)C1CCNCC1 [Piperidine-4-sulphonic acid] 89
CC(CSC(=O)c1ccccc1)C(=O)N1CC(Sc2ccccc2)CC1C(=O)[O-].CC(CSC(=O)c1ccccc1)C(=O)N1CC(Sc2ccccc2)CC1C(=O)[O-].[Ca+2] (configuration not stated) 93.2
Nc1ccc(C(=O)Nc2cccc(-c3nc(N4CCOCC4)c4oc5ncccc5c4n3)c2)cn1 [PIKfyve Inhibitor] 112
CC(C)=CCC(OC(=O)C=C(C)C)C1=CC(=O)c2c(O)ccc(O)c2C1=O (stereo not drawn) [Shikonin beta,beta-dimethylacrylate] 109
CCCCCC(O)C=CC=O (racemic) 93.8
O=C1CCCC(=O)C1C(=O)c1ccc(C(F)(F)F)cc1[N+](=O)[O-] [2-[2-nitro-4-(trifluoromethyl)benzoyl]-1,3-cyclohexanedione] 99.8
CS(=O)(=O)O.Cc1ccc(NC(=O)c2ccc(CN3CCN(C)CC3)cc2)cc1Nc1nccc(-c2cccnc2)n1 [Imatinib] 107
CCC(C)(C)c1ccc(CC(C)CN2CC(C)OC(C)C2)cc1 (configuration not stated) [Amorolfine] 94.6
